Among all 420,000 compounds or so, about 64,000 (15%) were called active. Inconclusive results (about 27%) are left out. These entries were drawn from the full list. Values without a mark were called inactive. Calls come from the whole dose curve; as a rule, active = well fitted inhibition curve with a large enough effect; inconclusive = small, poorly fitted or top-dose-only effect; inactive = flat fitted curve, though single readings scatter.
Assay: qHTS for Inhibitors of human tyrosyl-DNA phosphodiesterase 1 (TDP1): qHTS in cells in absence of CPT; note: nearly all actives have a fitted effect of over 55% in size
Details: DT40 Tdp1-/- hTDP1 cells, no CPT, ATP luminescence, 48 h; activity change, negative = growth inhibition: at 46.2 µM (top of the series)
Summary of the method: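 Chicken DT40 Tdp1-/- cells stably complemented with human TDP1 were seeded at 400 cells/well with DMSO in place of 20 nM camptothecin. After compound pinning, cells grew at least 48 hr at 37 °C; viability read by CellTiter-Glo luminescence.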
With CCOc1ccc(S(=O)(=O)Nc2ccncc2)c(C)c1C the “activity change, negative = growth inhibition” value was -7.83%.
For CC1CC[C@@]23CCC4(C)[C@@]5(C)CCC6C(C)(C)C(O)CC[C@@]6(C)C5C=C[C@@]4(OC2=O)C3C1C (some centres undefined), the “activity change, negative = growth inhibition” value was -7.31%.
With COc1ccc(NC(=O)c2cc3cc(C)ccc3n2C)cc1 the “activity change, negative = growth inhibition” value was -27.1%.
In the case of FC(F)(F)c1cc(Nc2nc3ccccc3c3nncn23)ccc1Cl, the Potency is reported as 16.4 µM (active).
For COc1ccccc1CNc1ncncc1-c1cccc(NS(C)(=O)=O)c1, the “activity change, negative = growth inhibition” value was 19.5%.
With Cc1cccc(C)c1OCCN1CCOCC1 the “activity change, negative = growth inhibition” value was -24.1%.
For O=C(CCCCn1c(=O)[nH]c2ccccc2c1=O)NCc1ccc2c(c1)OCO2, the “activity change, negative = growth inhibition” value was -26.8%.
With CCCN(CCC)c1ccc(C(O)c2nnc(-c3ccccc3)o2)cc1 (centres undefined) the “activity change, negative = growth inhibition” value was -2.41%.
In the case of O=C(NCCOc1ccccc1)c1ccccc1F, the “activity change, negative = growth inhibition” value is reported as 6.64%.
With Cc1ccc(C(=O)N/C(=C/c2cccnc2)C(=O)O)cc1 the “activity change, negative = growth inhibition” value was 12%.
With CN(Cc1ccccc1)Cc1ccccc1F the “activity change, negative = growth inhibition” value was -26.3%.
In the case of Cc1ccc(C(=O)N/C(=C\c2ccco2)C(=O)NC2CCS(=O)(=O)C2)cc1 (centres undefined), the “activity change, negative = growth inhibition” value is reported as 6.49%.
With Cn1cnnc1Sc1ccc(CN2CCN(C3CCCC3)C(CCO)C2)o1 (centres undefined) the “activity change, negative = growth inhibition” value was 4.43%.
For O=C(COC(=O)C1CC2CCCC(C1)C2=O)NC(=O)c1ccccc1 (centres undefined), the “activity change, negative = growth inhibition” value was -1.16%.
With O=C(CCN1CCc2ccccc2C(O)(c2ccccc2)C1)c1ccc2c(c1)OCCO2 (centres undefined) the Potency was 2.91 µM (active).
In the case of COc1ccc(N)cc1NC(=O)CN1CCOCC1, the “activity change, negative = growth inhibition” value is reported as -2.03%.
In the case of COc1ccc(Nc2cc(=O)oc3ccccc23)cc1, the Potency is reported as 4.11 µM (active).
For Cc1ccc(C(=O)NCC2CCCO2)o1 (centres undefined), the “activity change, negative = growth inhibition” value was 13%.
In the case of COC(=O)N(C)C[C@@H]1OCc2cnnn2CCCC(=O)N([C@@H](C)CO)C[C@@H]1C, the “activity change, negative = growth inhibition” value is reported as -12.9%.
In the case of CC(C)c1ccc(NC(=O)c2ccc3c(O)c(S(=O)(=O)c4ccccc4)c(=O)[nH]c3c2)cc1, the “activity change, negative = growth inhibition” value is reported as -26.3%.
In the case of CCCN(CCC)S(=O)(=O)c1cc2c(cc1Br)CCN2C(=O)CC, the Potency is reported as 5.8 µM (active).
In the case of CC1(Cc2ccccc2C#N)C(=O)Nc2ccc(-c3ccc4[nH]ccc4c3)cc21 (centres undefined), the Potency is reported as 4.11 µM (active).
With COc1ccc(C(=O)N(Cc2ccccc2)c2ccc(C)cc2)cc1S(=O)(=O)N1CCOCC1 the Potency was 14.6 µM (active).
With O=C(c1cc(COc2c(F)cccc2F)on1)N1CCSCC1 the “activity change, negative = growth inhibition” value was -1.53%.
In the case of Cc1cccc(C(=O)NCc2nnc(SC(C)C(=O)Nc3nnc(C)s3)n2C)c1 (centres undefined), the “activity change, negative = growth inhibition” value is reported as -10.8%.
In the case of Cc1cnc(NC(=O)c2ccc(Cl)nc2)s1, the “activity change, negative = growth inhibition” value is reported as -9.74%.
For O=C(Cn1cnc2ccccc21)Nc1ccccc1-c1ccccc1, the Potency was 2.31 µM (active).
For CN(C)S(=O)(=O)c1cccc(NC(=O)COC(=O)C2(c3ccccc3F)CCCC2)c1, the Potency was 13 µM (active).
In the case of CCOc1ccc(C(=O)Nc2ccc(CN3CCOCC3)cc2)cc1Cl, the “activity change, negative = growth inhibition” value is reported as -7.26%.
With Cc1ccc2[nH]c3c(=O)n(CC(=O)NC(C)C)ncc3c2c1 the “activity change, negative = growth inhibition” value was 4.21%.
For CC(C)CNC(=O)COC(=O)/C=C/c1ccco1, the “activity change, negative = growth inhibition” value was -4.26%.
With N=C1c2ccccc2-c2ccccc21 the “activity change, negative = growth inhibition” value was -6.61%.
With COc1ccccc1CCCNC(=O)C1CCC(=O)N(CCN2CCOCC2)C1 (centres undefined) the “activity change, negative = growth inhibition” value was 19%.
For COc1cccc(NC(=O)CSc2nnc(-c3cccnc3)o2)c1, the “activity change, negative = growth inhibition” value was -0.853%.
In the case of CSCCC(NS(=O)(=O)c1ccc(C)cc1)C(=O)NCCc1c[nH]c2ccccc12 (centres undefined), the “activity change, negative = growth inhibition” value is reported as -29.1%.
In the case of C=CCn1c(SCC(=O)NC(=O)Cc2ccccc2)nc2ccccc2c1=O, the “activity change, negative = growth inhibition” value is reported as 1.77%.
In the case of CCNC(=O)CSc1nc(-c2ccccc2)cs1, the “activity change, negative = growth inhibition” value is reported as 3.72%.
In the case of CC(C)[C@H](NC(=O)N1CCn2c1nc1ccccc12)C(=O)NC1CC1, the “activity change, negative = growth inhibition” value is reported as -17.3%.
In the case of CCC(C)(C)n1nnnc1C(c1ccccc1OC)N1CCSCC1 (centres undefined), the “activity change, negative = growth inhibition” value is reported as -21%.
In the case of COc1ccc(C(=O)CSc2c(C(C)C)cnc3c2c(=O)n(C)c(=O)n3C)cc1, the Potency is reported as 13 µM (active).
For Cc1ccc(NC(=O)Cc2nnc(SCC(=O)Nc3nncs3)n2C)cc1, the “activity change, negative = growth inhibition” value was 1.58%.
For O=C(O)c1cc2ccccc2c(=O)s1, the “activity change, negative = growth inhibition” value was -6.59%.
In the case of CCOc1ccc2[nH]c(=O)c(CN(Cc3nnnn3CCc3ccccc3)CC3CCCO3)cc2c1 (centres undefined), the Potency is reported as 14.6 µM (active).
For O=C1c2ccccc2C(=O)N1c1ccccc1S(=O)C(F)(F)F (centres undefined), the “activity change, negative = growth inhibition” value was 5.16%.
With O=C(O)c1cccnc1Sc1ncnc2sc3c(c12)CCC3 the “activity change, negative = growth inhibition” value was -0.732%.
In the case of Clc1ccc(-n2nnnc2-c2cnc(-c3ccccn3)nc2-c2cccs2)cc1, the Potency is reported as 5.17 µM (active).
For O=C(COC(=O)c1cc(=O)[nH]c2ccccc12)NCc1cccc(Cl)c1, the “activity change, negative = growth inhibition” value was -0.601%.
In the case of CNC(=S)NNC(=O)c1ccc(N(C)C)cc1, the “activity change, negative = growth inhibition” value is reported as 16.8%.
In the case of CC(C)c1ccc(Cc2nnc(NCCCO)[nH]c2=O)cc1, the “activity change, negative = growth inhibition” value is reported as -9.08%.
In the case of CCO[C@H]1OC(C(=O)N2CCCCCCC2)=C[C@@H](c2ccc(C(F)(F)F)cc2)[C@@H]1CCCO, the Potency is reported as 20.6 µM (active).
With O=C(O)CCCC(=O)Nc1ccc(Oc2cccc(C(F)(F)F)c2)nc1 the “activity change, negative = growth inhibition” value was -10.7%.
In the case of COc1cc(C2NC(=O)NC(c3ccccc3)=C2C(C)=O)c(Br)cc1OCC(N)=O (centres undefined), the “activity change, negative = growth inhibition” value is reported as -4.31%.
For COc1ccc(CC(=O)Nc2c3c(nn2-c2cccc(Cl)c2)CS(=O)C3)cc1 (centres undefined), the “activity change, negative = growth inhibition” value was -24.1%.
In the case of COCCN(C(=O)CSCc1ccc(C)cc1)c1c(N)n(CC(C)C)c(=O)[nH]c1=O, the “activity change, negative = growth inhibition” value is reported as 20.3%.

Reference: PubChem BioAssay AID686978 (National Center for Advancing Translational Sciences (NCATS), 2013)
% is set by controls: 0 for no effect and ±100 for the full control effect; potency is the fitted concentration of half-maximal effect.
